Source: paper PMC4552634, “A New Set of Chemical Starting Points with Plasmodium falciparum Transmission-Blocking Potential for Antimalarial Drug Discovery” (PLoS ONE, 2015)
Hit rate of the full screen: of about 13,000 compounds, about 3,200 (25%) showed an effect of 50% or more. The list shows a part of the results.

test system: P. falciparum stage V gametocytes; parameters: BacTiter-Glo ATP luminescence viability of purified stage V gametocytes in 384-well plates, per cent inhibition versus DMSO; conditions: 48 h, 5 µM; inhibitor

Compared with `Fc1cccc(COc2ccc(-n3ccc4c(NCCCn5ccnc5)ncnc43)cc2Cl)n1` [TCMDC-135092], `COc1ccc2ccccc2c1C=NNc1ccnc2cc(Cl)ccc12` [TCMDC-123949] is lower in “% Inhibition” value: -5.729% for the first, -70.44% for the second.

Compared with `CCCCN(CCCC)CCCN(CCCN(CCCC)CCCC)c1cc(C)nc(Nc2ccc(Cl)cc2)n1` [TCMDC-137487], `CCCN(CCC)CCCN(CCCN(CCC)CCC)c1cc(C)nc(Nc2ccc(Cl)cc2)n1` [TCMDC-137773] is lower in “% Inhibition” value: 97.2% for the first, 63.95% for the second.

First: CCN(CC)CCCN(CCCN(CC)CC)c1cc(C)nc(Nc2ccc(Cl)cc2)n1 [TCMDC-137489]
Second: CCCN(CCCN(CCCN(CCC)C(C)C)c1cc(C)nc(Nc2ccc(Cl)cc2)n1)C(C)C [TCMDC-138003]
The “% Inhibition” value of the first is lower: 39.75% for the first, 44.69% for the second.

First: Cc1cc(NCCCCCCN)nc(Nc2ccc(Cl)cc2)n1 [TCMDC-138191]
Second: CCNc1cc(C)nc(Nc2ccc(C)cc2)n1 [TCMDC-134007]
The “% Inhibition” value of the first is higher: 54.5% for the first, 5.581% for the second.

Compared with `Cc1cc(N(C)CCCN(C)C)nc(Nc2ccc(Cl)cc2)n1` [TCMDC-136887], `Cc1cc(N(CCCN(C)C)Cc2cc(F)cc(F)c2)nc(Nc2ccc(Cl)cc2)n1` [TCMDC-132203] is lower in “% Inhibition” value: 28.42% for the first, -7.276% for the second.

Compared with `CCNc1cc(C)nc(Nc2ccc(F)cc2)n1` [TCMDC-134008], `Cc1cc(-c2ccnc(Nc3cccc(C#N)c3)n2)cc(C)c1O` [TCMDC-133719] is lower in “% Inhibition” value: 39.4% for the first, -73.96% for the second.

First: O=C(NC1CCCCCC1)C1CCCN(C(=O)c2ccc(O)c(-c3ccc(Cl)c(Cl)c3)c2)C1 (stereo not shown) [TCMDC-140888]
Second: Cc1ccc(C2CCN(CCCCNC(=O)c3ccc(NC(=O)c4ccc(Cl)cc4)cc3)CC2)c(OCC2CC2)c1 [TCMDC-138541]
The “% Inhibition” value of the first is lower: 23.53% for the first, 76.06% for the second.

Going from `CCCCN1C(=O)C2CC(=O)CC(C3CCCCC3)C2C1=O` (stereo not shown) [TCMDC-139128] to `O=C(CCC1CCCCC1=O)c1ccccc1` (stereo not shown) [TCMDC-125845], the “% Inhibition” value falls from 18.42% to 5.946%.

Compared with `O=C(O)C(F)(F)F.c1cc(-c2ccc(CNC3CCOCC3)cc2)cc(-c2nc3ccccc3[nH]2)c1` [TCMDC-132572], `O=C(NCCN1CCOCC1)c1ccc(N2CCC(Oc3ccc4ccccc4c3)CC2)nc1` [TCMDC-134400] is lower in “% Inhibition” value: 48.89% for the first, 19.81% for the second.

Going from `CCCC[C@H](NC(=O)OC(C)(C)C)C(=O)Nc1ccc(Cc2ccc(NC(=O)[C@H](CCCC)NC(=O)OC(C)(C)C)cc2)cc1` [TCMDC-131870] to `CCCC[C@H](NC(=O)O[C@H](COc1ccc(OCc2ccccc2)cc1)C(C)(C)C)C(=O)C(=O)Nc1ccn[nH]1` [TCMDC-138665], the “% Inhibition” value rises from -71.66% to 67.01%.

Compared with `CCC[C@@H]([C@@H](CC(C)C)C(=O)N[C@@H](CCCCNC(=O)OCc1ccccc1)C(=O)Nc1ncccn1)N(O)C=O` [TCMDC-137323], `CCOc1ccccc1C1CCN(CCCCNC(=O)c2ccc(NC(=O)c3ccc(Cl)cc3)cc2)CC1` [TCMDC-138369] is lower in “% Inhibition” value: 42.47% for the first, -17.64% for the second.

First: Cc1ccc2c(Cl)c(C(=O)N3CCCc4ccccc43)sc2c1 [TCMDC-125658]
Second: CCOc1cc(C)ccc1C1CCN(CCCCNC(=O)c2ccc(NC(=O)c3cc(Cl)cc(Cl)c3)cc2)CC1 [TCMDC-138620]
The “% Inhibition” value of the first is lower: 1.703% for the first, 9.848% for the second.

Compared with `CC1(CCc2ccccc2)N=C(N)N(Cc2ccccc2)C(=O)C1c1ccc(Cl)c(Cl)c1` (stereo not shown) [TCMDC-136509], `CC1(CCc2ccccc2)N=C(N)N=C(N)C1c1ccc(Cl)c(Cl)c1` (stereo not shown) [TCMDC-136376] is lower in “% Inhibition” value: 88.15% for the first, 33.71% for the second.

Compared with `CCCCCCC1(C)N=C(N)N=C(N)C1c1ccc(Cl)c(Cl)c1` (stereo not shown) [TCMDC-137594], `CCOc1ccc(C2CCN(CCCCNC(=O)c3ccc(NC(=O)c4ccc(Cl)cc4)cc3)CC2)c(Cl)c1` [TCMDC-138365] is higher in “% Inhibition” value: 22.11% for the first, 58.19% for the second.

Compared with `CN(c1ccc2c(c1)nc(NCc1ccccc1)n2C)c1ccnc(Nc2ccc(CS(C)(=O)=O)cc2)n1` [TCMDC-138740], `COc1ccccc1C1CCN(CCCCNC(=O)c2ccc(NC(=O)c3ccc(Cl)cc3)cc2)CC1` [TCMDC-138239] is lower in “% Inhibition” value: 25.8% for the first, 21.16% for the second.

Compared with `Cc1ccc(C2CCN(CCCCNC(=O)c3ccc(NC(=O)c4ccc(Cl)cc4)cc3)CC2)c(OCC(F)(F)F)c1` [TCMDC-138572], `CCOc1cc(C(C)C)ccc1C1CCN(CCCCNC(=O)c2ccc(NC(=O)c3ccc(Cl)cc3)cc2)CC1` [TCMDC-138385] is higher in “% Inhibition” value: -14.71% for the first, 20.72% for the second.

Compared with `COc1ccc(C2CCN(CCCCNC(=O)c3ccc(NC(=O)c4ccc(Cl)cc4)cc3)CC2)c(OC)c1` [TCMDC-138254], `CCc1cc(OC)ccc1C1CCN(CCCCNC(=O)c2ccc(NC(=O)c3ccc(Cl)cc3)cc2)CC1` [TCMDC-138360] is lower in “% Inhibition” value: 47.57% for the first, -6.372% for the second.

Compared with `COc1ccccc1C1CCN(CCCCNC(=O)c2ccc(/C=C/c3cc(Cl)cc(Cl)c3)cc2)CC1` [TCMDC-138241], `COc1cc(C(C)C)ccc1C1CCN(CCCCNC(=O)c2ccc(NC(=O)c3ccc(Cl)cc3)cc2)CC1` [TCMDC-138403] is higher in “% Inhibition” value: 103.9% for the first, 115.5% for the second.

In the case of `CCOc1ccc(C2CCN(CCCCNC(=O)c3ccc(NC(=O)c4ccc(Cl)cc4)cc3)CC2)c(CC)c1` [TCMDC-138357], the “% Inhibition” value is reported as 26.78%.
